# Assay results as given in PubChem BioAssay (NCI).
# The panel holds about 83,000 compounds, 20% with a hit somewhere; the sample as a whole holds those more often.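 Activity criterion: percent growth below 10, measured after cells in 96-well plates were exposed to a single compound concentration for 48 hours.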 Values without a mark were called inactive. Activity calls are given as the source filed them.
# Columns and labels:
# Assay in all cases: NCI-60 one-dose screen, 48 h (100 = growth as untreated, 0 = no growth, -100 = all killed)
# Settings in all cases: 10 µM unless noted
# [1] = test system: NCI-H23 lung
# [2] = test system: NCI-H226 lung
# [3] = test system: NCI-H322M lung
# [4] = test system: HOP-62 NSCLC
# [5] = test system: NCI-H460 lung
# [6] = test system: HOP-92 NSCLC
# [7] = test system: NCI-H522 lung
# [8] = test system: A549/ATCC NSCLC
# [9] = test system: 786-0 renal
# [10] = test system: COLO 205 colon
# [11] = test system: DU-145 prostate
# [12] = test system: K-562 leukemia
# [13] = test system: MALME-3M melanoma
# [14] = test system: MDA-MB-231 breast
# [15] = test system: RXF 393 renal
# [16] = test system: SF-268 CNS
# [17] = test system: SF-295 CNS
# [18] = test system: SF-539 CNS
# [19] = test system: UACC-257 melanoma
# [20] = test system: M14 melanoma
Structure (SMILES),growth [1],growth [2],growth [3],growth [4],growth [5],growth [6],growth [7],growth [8],growth [9],growth [10],growth [11],growth [12],growth [13],growth [14],growth [15],growth [16],growth [17],growth [18],growth [19],growth [20]
COC(=O)c1cccc(Oc2ccc(NC(=O)Nc3cc(C(F)(F)F)ccc3F)cc2)c1,69.3%,57.5%,91.1%,-8.81% (active),30.6%,40.7%,49.8%,47%,47.3%,88.2%,78.8%,59.5%,77.7%,40%,41.4%,50.2%,58.8%,34.1%,90.8%,84.9%
Cc1nn(-c2ccccc2)c2nc(C)n(C(=O)N/N=C/c3ccccc3)c(=O)c12,99.7%,87.5%,103%,102%,106%,99.4%,97.9%,101%,97.1%,118%,114%,95.6%,91.5%,91.8%,111%,104%,94.9%,93.8%,106%,98.5%
COc1ccc(-c2nc3ccc(-c4nnc(SCc5ccccc5)o4)cc3[nH]2)cc1OC,38.8%,-26.7% (active),46.7%,-29.8% (active),-6.16% (active),-3.75% (active),51.9%,9.7% (active),-33.5% (active),74.2%,17.2%,56.8%,15.9%,-34.4% (active),-34.1% (active),35.2%,55.4%,-44.5% (active),78.4%,40.7%
NS(=O)(=O)c1ccc(Nc2nc(SCC(=O)c3ccc(F)cc3)nc3ccccc23)cc1,41.8%,50.1%,58.7%,54.4%,36%,56.3%,42.1%,53.8%,68.9%,77%,52.9%,24.1%,31.7%,51.7%,63.5%,46.8%,59.9%,53.2%,77.9%,56%
C=CCn1c(O)c(N=Nc2nc(-c3cc4ccccc4oc3=O)cs2)c2ccccc21,35.4%,74.2%,101%,80.8%,18.3%,85%,58.3%,24.7%,47.3%,18.1%,74.1%,107%,104%,-24.9% (active),-4.94% (active),42.1%,54.6%,83.7%,101%,70.9%
Cc1ccccc1Nc1nnc(-c2c[nH]c3ccccc23)o1,28.1%,43.9%,38.2%,24.8%,20.1%,29.1%,-23.2% (active),40.3%,40%,-32.7% (active),26.4%,7.28% (active),33.5%,26.9%,-4.44% (active),59%,8.71% (active),-25.9% (active),49.7%,6.24% (active)
CCCCCCCCc1ccc(C(=O)Nc2ccc(C)cc2C(=O)O)cc1,85.2%,84.3%,91.1%,96.3%,88.4%,10.4%,73.2%,66.8%,89.6%,119%,95%,59.4%,92.2%,96.9%,110%,96%,51.1%,100%,95.8%,104%
